From PubChem BioAssay (NCATS)
“And” between values parts separate entries of the source, which are not always exact repeats. Identical values can stand only once. Results filed as inconclusive are left out. A number with no mark means an inactive call. The source made the active and inactive calls. Unless noted, calls follow the shape of the dose curve; as a rule, active = well fitted curve in the direction sought with a large enough effect; inconclusive = small, poorly fitted or top-dose-only effect, or another doubt; inactive = no such curve, though single readings can be large; an effect the other way counts as inactive or inconclusive.

Columns and labels:
[1] = qHTS assay for small molecule agonists of the antioxidant response element (ARE) signaling pathway measured by Nrf2-dependant transcriptional activity (AID 720636; active = well fitted curve in the direction sought with a large enough effect in the repeat runs; an effect the other way counts as inactive or inconclusive; also: potency is read from the fitted curve at half-maximal effect)
How it was run: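 We exposed ARE-luc HepG2 cells, seeded in assay medium with 1% dialyzed FBS and allowed 6 hr to adhere, to test compounds overnight (16 hr, 37 C) before measuring luciferase with ONE-Glo.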

[2] = qHTS assay for small molecule antagonists of the retinoid-related orphan receptor gamma (ROR-gamma) signaling pathway - cell viability counter screen (AID 720652; active = well fitted curve in the direction sought with a large enough effect in the repeat runs; an effect the other way counts as inactive or inconclusive;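 also: CHO reporter cells with doxycycline-induced ROR-gamma expression; series mostly up to about 92 µM; compound exposure lasted 16 hr before ATP read; % is scaled to controls: 0 for no effect and ±100 for the full control effect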)
How it was run: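 ATP-based viability readout in the ROR-gamma reporter CHO cells after 16 hr compound exposure under doxycycline induction.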

[3] = qHTS assay for small molecule agonists of the antioxidant response element (ARE) signaling pathway measured by Nrf2-dependant transcriptional activity - cell viability counter screen (AID 720653; active = well fitted curve in the direction sought with a large enough effect in the repeat runs; an effect the other way counts as inactive or inconclusive; also: % is scaled to controls: 0 for no effect and ±100 for the full control effect); settings: ARE-bla HepG2 viability, CellTiter-Glo ATP luminescence, 16 h; stronger effect = lower value
How it was run: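 Cytotoxicity counter screen: intracellular ATP quantified by CellTiter-Glo luminescence in the same ARE-bla HepG2 plates, after 16 h compound exposure and a 2 h beta-lactamase substrate step.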

[4] = qHTS Assay for Identifying Gametocytocidal Compounds (AID 743244);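 also: % is scaled to controls: 0 for no effect and ±100 for the full control effect; actives lower the fluorescent signal which means gametocytes are killed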; settings: P. falciparum 3D7 stage III-V gametocytes, alamarBlue, 72 h; max response: stronger effect = lower value
How it was run: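 P. falciparum 3D7 stage III–V gametocytes (20,000 cells/well) were exposed to compounds for 72 h at 37 °C, 5% CO2. AlamarBlue was then added for 24 h; decreased resorufin fluorescence (Ex 525/Em 598 nm) indicated loss of viability.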

[5] = qHTS assay for cell viability of the p53RE-bla HCT-116 cell line (AID 743292); also: % is scaled to controls: 0 for no effect and ±100 for the full control effect; nearly all actives have a fitted effect of over 55% in size
How it was run: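 In this qHTS counter-screen, metabolically competent p53RE-bla HCT-116 cells were counted via their ATP content. Compounds were applied for 16 h at 37 C and luciferase-coupled luminescence was measured.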

[6] = qHTS assay for cell viability of HEK293 cells (AID 743288); settings: ATP luminescence (CellTiter-Glo), 18 h; max response: stronger effect = lower value; also: nearly all actives have a fitted effect of over 50% in size; also: potency is read from the fitted curve at half-maximal effect; as to max response: % is scaled to controls: 0 for no effect and ±100 for the full control effect
How it was run: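 Steps: plate 2,000 parental HEK293 cells per well; incubate ≥5 h, 37 C; add compounds in DMSO; incubate 18 h, 37 C; add CellTiter-Glo; wait 30 min at room temperature; read luminescence.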

C[C@H](CCC(=O)O)[C@H]1CC[C@H]2[C@@H]3CC[C@@H]4C[C@H](O)CC[C@]4(C)[C@H]3C[C@H](O)[C@]12C
Potency [1]: inactive
outcome [2]: inactive
max response [3]: -10.6%
max response [4]: 6.91%
outcome [5]: inactive

Nc1nccs1
Potency [1]: inactive
max response [3]: -16.1%
max response [4]: 1.76%
max response [6]: -5.55%
outcome [5]: inactive

O=P(O)(O)O
Potency [1]: inactive
outcome [2]: inactive
max response [3]: -2%
max response [4]: -3.37%
outcome [5]: inactive

NCCN
Potency [1]: inactive
outcome [2]: inactive
max response [3]: -3.91%
max response [4]: 20.9%
outcome [5]: inactive

ClC(Cl)Cl
Potency [1]: inactive
outcome [2]: inactive
max response [3]: -10.5%
max response [4]: 9.6%
outcome [5]: inactive

CCCCC(CC)COS(=O)(=O)O (stereo unspecified)
Potency [1]: inactive
max response [3]: 8.31%
max response [4]: -3.23%
max response [6]: 8.79%
outcome [5]: inactive

OCc1ccccc1
Potency [1]: inactive
outcome [2]: inactive
max response [3]: -4.76%
max response [4]: 0.478%
outcome [5]: inactive

Cc1ncc(C[n+]2csc(CCO)c2C)c(N)n1
max response [4]: 2.57%

O=C(OCc1ccccc1)c1ccc(O)cc1
max response [3]: -5.99%
max response [4]: 1.16%
max response [6]: -7.01%
outcome [5]: inactive

C=C(C)C1CC=C(C)CC1 (stereo unspecified)
Potency [1]: inactive
max response [3]: -0.676% and -5.86%
max response [4]: 0.817%
outcome [5]: inactive

C=C1[C@H](CO)[C@@H](O)C[C@@H]1n1cnc2c(=O)[nH]c(N)nc21
max response [4]: 18.1%

C=C1C(CCl)(CCl)C2(Cl)C(Cl)C(Cl)C1(Cl)C2(Cl)Cl (stereo unspecified)
Potency [1]: 66.8 µM (active)
max response [4]: -0.376%

NC[C@H]1O[C@H](O[C@H]2[C@H](O)[C@@H](O[C@H]3O[C@H](CO)[C@@H](O)[C@H](N)[C@H]3O)[C@H](N)C[C@@H]2N)[C@H](N)C[C@@H]1O
max response [4]: -3.45%

CC(O)[C@H]1CC[C@H]2[C@@H]3CC[C@@H]4C[C@@H](O)CC[C@]4(C)[C@H]3CC[C@]12C (stereo partly specified)
max response [4]: 4.2%

[O-][N+](=Nc1ccccc1)c1ccccc1
outcome [2]: inactive
max response [3]: -2.2%
max response [4]: 18.6%
outcome [5]: inactive

C[Si](C)(C)O[Si](C)(C)C
Potency [1]: inactive
max response [3]: -6.75%
outcome [5]: inactive

O=C1/C(=C\c2cccs2)CCC/C1=C\c1cccs1
max response [4]: 5.47%

NC(N)=NCC1COc2ccccc2O1 (stereo unspecified)
max response [4]: -11.6%

O.O.O.O.O.O.O.O=S(=O)([O-])[O-].[Co+2]
Potency [1]: inactive
max response [3]: -4.91%
max response [4]: 0.797%
outcome [5]: inactive

CC(C)CCCCCCc1ccc(O)cc1
Potency [1]: inactive
max response [3]: -6.03%
max response [4]: 9.95%
outcome [5]: inactive

COc1cc2c(cc1OC)[C@@H](c1ccccc1)CN(C)CC2
max response [4]: -3.71%

O=P(O)(O)CP(=O)(O)O
max response [4]: -3.27%

O=C1c2ccccc2CN2C(=O)c3ccccc3CN12
max response [4]: 10.5%

CN(CCO)CC(O)Cn1cnc2c1c(=O)n(C)c(=O)n2C (stereo unspecified) (tested in a mixture with another compound)
Potency [1]: inactive
max response [3]: 2.54%
max response [4]: 2.62%
outcome [5]: inactive

CCCc1nc(C(C)(C)O)c(C(=O)OCc2oc(=O)oc2C)n1Cc1ccc(-c2ccccc2-c2nn[nH]n2)cc1
max response [4]: 48.2%

CCc1ccc(S(=O)(=O)O)cc1
max response [4]: -6.98%

O=C1c2ccccc2C(=O)c2c1ccc(O)c2O
max response [4]: 2.07%

CCc1ncnc2cc(OC)c(OC)cc12
max response [4]: -4.33%

CCOC(=O)Oc1c(OC)cc(C(=O)O[C@@H]2C[C@@H]3CN4CCc5c([nH]c6cc(OC)ccc56)[C@H]4C[C@@H]3[C@H](C(=O)OC)[C@H]2OC)cc1OC
max response [4]: 3.15%

CC(C)(C)CC(C)(C)c1ccc(OCCO)cc1
Potency [1]: inactive
max response [3]: -18%
max response [4]: 12.7%
outcome [5]: inactive

CC(C)CCC[C@@H](C)[C@H]1CC[C@H]2[C@@H]3CC=C4C[C@@H](O)CC[C@]4(C)[C@H]3CC[C@]12C
Potency [1]: inactive
max response [3]: -4.46%
max response [4]: -0.629%
outcome [5]: inactive

CC[C@H](C)[C@@H]1NC(=O)[C@H](Cc2ccc(O)cc2)NC(=O)[C@@H](N)CSSC[C@@H](C(=O)N2CCC[C@H]2C(=O)N[C@@H](CC(C)C)C(=O)NCC(N)=O)NC(=O)[C@H](CC(N)=O)NC(=O)[C@H](CCC(N)=O)NC1=O
max response [4]: 0.419%

CC(C)(CO)[C@@H](O)C(=O)NCCCC(=O)O
max response [4]: -4.37%

CO[C@@H]1[C@H](OC(=O)/C=C/C=C/C=C/C=C/C(=O)O)CC[C@]2(CO2)[C@H]1[C@@]1(C)O[C@@H]1CC=C(C)C
max response [3]: 8.65%
max response [4]: -5.74%
outcome [5]: inactive

NC(Cc1ccccc1)C(=O)O (stereo unspecified)
max response [4]: 3.95%

c1ccc(-n2cnnn2)cc1
max response [4]: 0.811%

COC(=O)[C@@H](N)CS
max response [4]: 0.957%

OC[C@H]1OC([S-])[C@H](O)[C@@H](O)[C@@H]1O.[Au+] (stereo partly specified)
max response [4]: -13.3%

CCCCCCCCCCCCCCCCCC(=O)OC[C@@H](O)[C@H]1OC[C@H](O)[C@H]1O
Potency [1]: inactive
max response [3]: -0.0548%
max response [4]: -8.87%
outcome [5]: inactive

OCCOCCOCCO
Potency [1]: inactive
max response [3]: -9.26% and -13.2%
max response [4]: -2.42%
outcome [5]: inactive

C[C@H]1O[C@@H](O[C@H]2[C@@H](O)C[C@H](O[C@H]3[C@@H](O)C[C@H](O[C@H]4CC[C@@]5(C)[C@H](CC[C@@H]6[C@@H]5C[C@@H](O)[C@]5(C)[C@@H](C7=CC(=O)OC7)CC[C@]65O)C4)O[C@@H]3C)O[C@@H]2C)C[C@H](O)[C@@H]1O
Potency [1]: inactive
max response [4]: -13.6%
Potency [6]: 126 nM (active) and 50.1 nM (active)
